# High-throughput results as filed in PubChem.
# Rows were chosen to be rich in hits. Some 1.2% of all compounds tested hit in one or more screens of this group.
# KCNH2 WT inh – qHTS for Inhibitors of KCHN2 3.1: Wildtype qHTS | U2OS, BacMam KCNH2, thallium flux FluxOr; active compounds read low | Voltage-gated inwardly rectifying potassium channel KCNH2 (Homo sapiens), Q12809 | hit rate 0.37% among 340,000 | activity change, % at 1.84 µM;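 active = maximum activity change below -70%; inconclusive = maximum activity change between -70% and -50%; inactive = maximum activity change above -50%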
# Target sequence (Q12809 whole entry, looked up): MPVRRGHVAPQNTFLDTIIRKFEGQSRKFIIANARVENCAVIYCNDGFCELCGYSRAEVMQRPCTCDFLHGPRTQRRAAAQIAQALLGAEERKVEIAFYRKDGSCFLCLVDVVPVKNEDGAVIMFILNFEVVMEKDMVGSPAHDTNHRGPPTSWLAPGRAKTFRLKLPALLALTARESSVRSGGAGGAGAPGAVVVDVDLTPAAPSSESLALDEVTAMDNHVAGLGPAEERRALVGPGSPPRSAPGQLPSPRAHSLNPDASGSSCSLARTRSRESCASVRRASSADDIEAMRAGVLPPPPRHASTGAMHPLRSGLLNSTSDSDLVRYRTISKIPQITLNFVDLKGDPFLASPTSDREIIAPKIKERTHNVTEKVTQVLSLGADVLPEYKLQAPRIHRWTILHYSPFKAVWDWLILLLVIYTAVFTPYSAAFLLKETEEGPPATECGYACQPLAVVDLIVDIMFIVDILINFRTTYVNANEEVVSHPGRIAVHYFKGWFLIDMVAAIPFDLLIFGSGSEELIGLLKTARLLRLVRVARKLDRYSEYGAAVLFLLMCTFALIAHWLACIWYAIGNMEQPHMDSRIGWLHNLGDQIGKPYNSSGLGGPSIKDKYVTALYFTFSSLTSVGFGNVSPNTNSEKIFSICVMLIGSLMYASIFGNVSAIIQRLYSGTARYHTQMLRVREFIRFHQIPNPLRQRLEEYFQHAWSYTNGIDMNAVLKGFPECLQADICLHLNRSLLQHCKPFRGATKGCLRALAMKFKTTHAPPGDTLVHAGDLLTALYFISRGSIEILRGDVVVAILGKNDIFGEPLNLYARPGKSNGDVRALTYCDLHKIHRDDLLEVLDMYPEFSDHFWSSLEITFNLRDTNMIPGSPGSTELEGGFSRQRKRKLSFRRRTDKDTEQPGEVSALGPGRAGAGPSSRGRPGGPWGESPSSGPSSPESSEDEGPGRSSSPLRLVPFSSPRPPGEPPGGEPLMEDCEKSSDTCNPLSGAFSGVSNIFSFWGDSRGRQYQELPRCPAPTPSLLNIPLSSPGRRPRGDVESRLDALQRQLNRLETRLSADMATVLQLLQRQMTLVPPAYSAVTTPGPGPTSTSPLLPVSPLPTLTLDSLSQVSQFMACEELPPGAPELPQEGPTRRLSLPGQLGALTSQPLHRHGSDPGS
#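 U2OS cells were transduced with wild-type KCNH2 virus (2.03 x 10^8 / mL) for 4 h at room temperature, then cultured overnight at 37 C. Thallium flux was read with FluxOr dye. Rate constants were normalized to DMSO controls.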
# KCNH2 3.1 block – qHTS for Inhibitors of KCHN2 3.1: Mutant qHTS; Potassium voltage-gated channel subfamily H member 2, brain isoform KCNH2 3.1 (human); U2OS KCNH2 3.1, thallium flux FluxOr; active compounds read low; activity change, % (tested at about 1.8 µM); hit rate 0.95% among 340,000;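 active = maximum activity change below -70%; inconclusive = maximum activity change from -70% to -50%; inactive = maximum activity change above -50%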;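 note: thallium influx rate constant from kinetic fluorescence after stimulation buffer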
#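 Measured as rate of thallium-driven FluxOr signal in transduced U2OS cells carrying the 3.1 channel, read kinetically for 2 min upon stimulation; values are rate constants scaled to DMSO control wells.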
# KinaseGlo FLuc – Counterscreen for Luciferase (Kinase-Glo TM) Inhibition; AID 1379, 2008; hit rate 0.28% among 200,000; Kinase-Glo luciferase, ATP luminescence, 8 min; Luciferin 4-monooxygenase (Photuris pensylvanica), Q27757; Potency, µM (titrated, usually from 38.3 µM), for the others: top-dose activity change, negative = inhibition, hits mostly inhibitors; active = well fitted inhibition curve with a large enough effect; inconclusive = small, poorly fitted or top-dose-only effect; note: potency is the fitted concentration of half-maximal effect; nearly all actives have a fitted effect of over 60% in size
#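 Substrate mix (final 50 mM imidazole pH 7.2, 50 mM KCl, 7 mM MgCl2, 10 uM ATP, 0.01% Tween 20, 0.05% BSA) plus pin-tool compound, then Kinase-Glo detection mix; 8 min ambient, luminescence read.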
# * hit, by the source's call; ? = inconclusive; . = not tested or not shown; [ ] = remark or other dose. % is set by controls: 0 for no effect and ±100 for the full control effect.
SMILES,KCNH2 WT inh,KCNH2 3.1 block,KinaseGlo FLuc
Cc1ccccc1OCC(O)CN1CCC(C)CC1 (configuration not stated),10.7,-80.5*,2.9%
O=[N+]([O-])c1ccccc1NC1CCN(Cc2ccccc2)CC1,19.8,?,.
CCN(CC(=O)Nc1c(F)cccc1F)C(=O)c1n[nH]c2ccccc12,-6.7,-2.0,.
CC(C)c1ccc(-c2cc(C(=O)N3CCOCC3)c3cc(Br)ccc3n2)cc1,-0.4,21.6,.
COc1ccc(C(=O)NCCc2c[nH]c3ccccc23)cc1[N+](=O)[O-],2.9,-8.6,.
O=C(c1cccc(C(F)(F)F)c1)C1CCCN(Cc2cccn2-c2ncccn2)C1 (configuration not stated),-72.4*,-8.8,-3.0%
CC(C)(C)C(=O)NNC(=O)C1CC1(c1ccccc1)c1ccccc1 (configuration not stated),-2.0,11.7,.
CCSC1=N/C(=C\c2ccc3c(c2)OCO3)C(=O)S1,3.7,-4.6,4.6%
O=C(COC(=O)c1cnccn1)NCc1ccccc1Cl,-0.1,5.6,.
O=C(O)C1=CC[C@@H](c2ccc(Cl)cc2)N(S(=O)(=O)c2ccc(Cl)cc2)[C@H]1c1ccc(Br)cc1,5.8,6.6,.
O=[N+]([O-])c1ccc(S(=O)(=O)NCCN2CCOCC2)cc1,22.1,5.1,0.1%
CN(Cc1ccccc1O)CC1CCCN(CCc2ccc(Cl)cc2)C1 (configuration not stated),0.7,-85.8*,.
O=C(Nn1cnnc1)c1ccc(Br)s1,-0.9,-185.5*,-0.3%
N#CCNC(=O)c1nn2c(C(F)(F)F)cc(-c3ccccc3)nc2c1Br,-7.0,3.6,.
O=C(c1cnccn1)N1CCc2c([nH]c3ccccc23)C1c1cccc(Cl)c1 (configuration not stated),2.9,-3.7,1.2%
Cc1cc(/C=C(\C#N)c2nc3ccccc3[nH]2)c(C)n1C,-5.2,15.7,-15.0%
CCc1ccc2[nH]c(C(=O)N(C)c3ccc(F)cc3F)cc2c1,-1.1,-70.8*,.
COc1cc(OC)c(OC)cc1/C=N/n1c(COc2ccccc2)n[nH]c1=S,1.2,-5.6,.
OC(CN1CCN(c2ncc(C(F)(F)F)cc2Cl)CC1)c1ccccc1 (configuration not stated),-3.7,?,.
c1ccc(Nc2nc3ccccc3o2)cc1,2.0,-14.2,12.6µM*
CC(=O)c1ccc(OC(=O)C2c3ccccc3Oc3ccccc32)cc1,-4.8,?,7.2%
Cc1[nH]n(-c2ccc(Br)cc2)c(=O)c1C=Nc1ccc(S(=O)(=O)Nc2nccs2)cc1,13.9,-10.2,-28.0%
Cc1cc(/C=C(/C#N)c2nc3ccccc3[nH]2)c(C)n1-c1cccc([N+](=O)[O-])c1,-115.6*,-133.7*,-4.7%
CCc1cc2c(=O)n(Cc3ccco3)c(SCC(=O)NC3CCS(=O)(=O)C3)nc2s1 (configuration not stated),0.4,-48.5,-2.4%
O=C(CN1CCc2cc3c(cc2C1)OCCCO3)Nc1ccc(S(=O)(=O)N2CCCC2)cc1,2.2,-20.7,.
SMILES,KCNH2 WT inh,KCNH2 3.1 block,KinaseGlo FLuc
Cc1sc2nc(COC(=O)c3cccc(OC(F)F)c3)[nH]c(=O)c2c1C,-91.7*,-3.8,.
COc1cccc(-c2sc3ccccc3c2-c2ccc(OCCN3CCCCC3)cc2)c1,5.7,-75.5*,.
CC1CCCCC12NC(=O)N(CC(=O)Nc1ccc(N3CCCCC3)cc1)C2=O (configuration not stated),13.5,-19.7,.
Cc1ccc(CNC(=O)c2cc3c(=O)n4ccccc4nc3n(CC3CCCO3)c2=N)cc1 (configuration not stated),-23.7,-70.8*,0.8%
C=CCOC(=O)/C(=C/c1cccc2ccccc12)NC(=O)c1ccccc1,-274.7*,-25.4,-0.5%
O=c1c(Cl)c(N2CCCCC2)cnn1-c1nc2ccccc2[nH]1,1.1,3.3,1.58µM*
O=C(Nc1nc(-c2ccc3c(c2)OCCO3)cs1)c1ccc(Br)o1,-10.8,-74.0*,.
N=C1C(c2ccccc2)=C(O)CN1c1cccc(S(=O)(=O)Nc2cccc(C(F)(F)F)c2)c1,-30.6,.,-0.1%
ClC(Cl)(Cl)c1nc2ccccc2n2nncc12,-23.0,28.2,.
Cc1ccc(Sc2ccc(CO)cc2[N+](=O)[O-])cc1,1.8,7.0,3.3%
CN(CC(=O)Nc1ccc(N2CCOCC2)cc1)C(=O)C12CC3CC(CC(C3)C1)C2,0.9,-73.0*,.
Cc1nnc2sc(-c3ccncc3)nn12,3.0,5.6,-6.5%
COc1cc(NC(=O)c2ccc(COc3ccccc3Br)o2)cc(OC)c1OC,2.3,11.0,4.9%
COC(=O)c1ccc(CSc2ccccc2NC(=S)Nc2cccc(C(F)(F)F)c2)o1,-5.1,4.4,.
COc1ccc(CN2C(=NC(=O)CCC3CCCC3)SC3CS(=O)(=O)CC32)cc1 (configuration not stated),-2.4,7.5,.
O=C(O)c1nc(NCc2ccccc2)ncc1Cl,.,18.2,.
Cc1ccc(-c2nc3c(Cl)cc(Cl)cc3c(=O)n2O)cc1,4.7,8.9,.
O=C(O)C[C@@H](C(=O)O)C1c2ccccc2-c2ccccc21,.,.,-2.7%[7.66 µM]
O=C(/C=C/c1ccc(O)cc1)c1ccccc1O,.,.,4.47µM*
C/C=C(\C)CN1CCC(Oc2cc(C(=O)NC3CC3)ccc2OC)CC1,8.7,.,.
CCN1/C(=C2\C(=O)N(c3ccccc3)N=C2C)C=Cc2cc(C)ccc21,0.4,-102.3*,0.3%
Cc1cc(C)n2nc(SCC(=O)NC(=O)c3ccccc3)nc2n1,4.8,1.6,.
Cc1ccc(Sc2cc(C(=O)NCCCN(C)C)c3ccccc3n2)cc1,17.8,-42.0,.
CCOC(=O)c1cc(CC)sc1/N=C/C1C(=O)CC(C)(C)CC1=O,-24.5,-74.9*,4.0%
ClC(/C=N/n1cnnc1)=C/c1ccccc1,-0.4,20.8,.
SMILES,KCNH2 WT inh,KCNH2 3.1 block,KinaseGlo FLuc
Cc1ccc(NC(=O)C(c2ccccc2)N2CCN(CC(=O)NC3CC3)CC2)cc1Cl (configuration not stated),2.7,27.1,.
Cc1ccc(C2CC(c3ccco3)n3ncnc3N2)cc1 (configuration not stated),-6.1,0.2,2.0%
COc1cc2c(cc1OC)C(NNC(=O)c1ccc(Br)o1)=NC(C)(C)C2,21.1,19.8,.
CCNC(=O)/C(=C/c1cccc([N+](=O)[O-])c1)NC(=O)c1ccc(C)cc1,.,0.3,-1.9%
CCn1c(SCC(=O)NCc2ccccc2)nc2ccccc2c1=O,-12.0,4.9,-0.3%
COc1cccc(NC(=O)c2cncs2)c1,-1.1,-14.0,.
COCCNC(=O)COc1ncnc2scc(-c3ccc(F)cc3)c12,-15.9,-112.0*,3.3%
COc1cc(-n2cnnn2)ccc1S(=O)(=O)N1CCOCC1,-105.5*,-144.0*,-3.9%
CC[C@]12c3[nH]c4cc(CCC(=O)N(C)C)ccc4c3CCN1C(=O)[C@@H](CC(=O)NC/C=C(\C)CCC=C(C)C)C[C@@H]2C(=O)N1CCN(C(=O)c2ccco2)CC1,5.4,-10.7,.
COc1ccc(NC(=S)NNc2ccc(S(=O)(=O)Nc3ccccc3C(=O)O)cc2[N+](=O)[O-])cc1,-4.8,21.3,.
CN(C)c1cccc(C(=O)OCCCC(=O)c2ccc(F)cc2)c1,-5.1,-129.9*,.
